Inconclusive results are not listed. Calls of active or inactive are those of the source. Unless noted, calls come from the whole dose curve; as a rule, active = well fitted curve in the direction sought with a large enough effect in the repeat runs; inconclusive = weak or mixed curves; inactive = no such curve, though single readings can be large; an effect the other way counts as inactive or inconclusive.
Columns and labels:
[1] = qHTS assay to identify small molecule agonists of the vitamin D receptor (VDR) signaling pathway - cell viability counter screen (AID 743224); note: series mostly up to about 63 µM; % is set by controls: 0 for no effect and ±100 for the full control effect; nearly all actives have a fitted effect of over 50% in size
Method in brief: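 VDR-bla cells were preincubated 4 h at 37C/5% CO2, then exposed to compounds for 16 h. After the 2 h room-temperature bla FRET read, CellTiter-Glo was added to the same wells and luminescence read after 30 min.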

[2] = qHTS assay to identify small molecule antagonists of the vitamin D receptor (VDR) signaling pathway - cell viability counter screen (AID 743225); note: % is set by controls: 0 for no effect and ±100 for the full control effect; nearly all actives have a fitted effect of over 50% in size
Method in brief: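 Luminescent cell viability (CellTiter-Glo) in VDR-bla HEK 293T cells after 16 h compound exposure at 37C in the presence of 3 nM final 1-alpha,25-dihydroxy vitamin D3.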

[3] = qHTS assay to identify small molecule agonists of the NFkB signaling pathway (AID 1159509; active = well fitted curve in the direction sought with a large enough effect in the signal ratio in the repeat runs, not every such curve was filed as active; the % refers to the signal ratio; note: series mostly up to about 61 µM; % is set by controls: 0 for no effect and ±100 for the full control effect)
Method in brief: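 After overnight attachment, reporter cells received test compounds, DMSO or positive controls and were incubated 5 hr at 37 C. FRET substrate was then added for 1.5 hr at room temperature before dual-emission fluorescence reading.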

[4] = qHTS assay to identify small molecule agonists of the NFkB signaling pathway - cell viability counter screen (AID 1159515; calls by dose curve; note: series mostly up to about 61 µM; % is set by controls: 0 for no effect and ±100 for the full control effect; nearly all actives have a fitted effect of over 55% in size)
Method in brief: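 NFkB-bla ME-180 cells, 2,000/well, were plated overnight at 37 C, 5% CO2, then exposed to compounds in DMSO for 5 hr. After the bla FRET read, CellTiter-Glo was added to the same wells; luminescence was read after 30 min at room temperature.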

[5] = qHTS assay to identify small molecule agonists of the endoplasmic reticulum stress response signaling pathway (AID 1159516; active = well fitted activation curve with a large enough effect in the signal ratio in the repeat runs, not every such curve was filed as active; the % refers to the signal ratio; note: % is set by controls: 0 for no effect and ±100 for the full control effect)
Method in brief: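 CellSensor ESRE-bla HeLa cells, carrying a beta-lactamase reporter driven by the ER stress response element, were plated overnight and exposed to compounds for 5 hr at 37 C. Reporter activity was read as FRET substrate fluorescence after 2 hr at room temperature.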

[6] = qHTS assay to identify small molecule agonists of the endoplasmic reticulum stress response signaling pathway - cell viability counter screen (AID 1159517; calls by dose curve; note: series mostly up to about 61 µM; % is set by controls: 0 for no effect and ±100 for the full control effect; nearly all actives have a fitted effect of over 50% in size)
Method in brief: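 Counter-screen wells were identical to the reporter wells. Cells were plated at 1,500 per well and dosed for 5 hr, then read for luminescence 30 min after CellTiter-Glo addition.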

[7] = qHTS assay to identify small molecule antagonists of the retinoid-related orphan receptor gamma (ROR-gamma) signaling pathway - cell viability counter screen (AID 1159520); note: % is set by controls: 0 for no effect and ±100 for the full control effect; nearly all actives have a fitted effect of over 50% in size
Method in brief: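 Tet-on ROR gamma CHO cells were given compounds for 2 hr, then doxycycline hyclate at 1 uM final, and incubated 16 hr at 37 C. Viability was measured as ATP content by CellTiter-Glo luminescence.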

[8] = target: Nuclear receptor ROR-gamma (Homo sapiens) (UniProt P51449); assay: qHTS assay to identify small molecule antagonists of the retinoid-related orphan receptor gamma (ROR-gamma) signaling pathway (AID 1159521)
Method in brief: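 CHO cells expressing RORγ under a TET-on promoter, luciferase under RORE control. Dox 1 uM final, 16 h; compounds added 2 h prior. Luminescence decrease measured.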

[9] = qHTS assay to identify small molecule agonists of the AP-1 signaling pathway - cell viability counter screen (AID 1159525; calls by dose curve; note: nearly all actives have a fitted effect of over 55% in size)
Method in brief: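 AP-1-bla ME-180 cells in Opti-MEM with 0.5% dialyzed FBS, compound exposure 5 h at 37 C in 15-point titration. Viability read in the same wells as ATP content by CellTiter-Glo luminescence, normalised to tetra-n-octylammonium bromide and DMSO controls.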

[10] = qHTS assay to identify small molecule agonists of the AP-1 signaling pathway (AID 1159526; calls by dose curve; note: % is set by controls: 0 for no effect and ±100 for the full control effect)
[11] = target: Retinoic acid receptor RXR-alpha (Homo sapiens) (UniProt P19793); assay: qHTS assay to identify small molecule agonists of the RXR signaling pathway (AID 1159527; calls by dose curve; note: % is set by controls: 0 for no effect and ±100 for the full control effect; nearly all actives have a fitted effect of over 35% in size)
Sequence of Retinoic acid receptor RXR-alpha (Homo sapiens) (P19793 whole entry, looked up): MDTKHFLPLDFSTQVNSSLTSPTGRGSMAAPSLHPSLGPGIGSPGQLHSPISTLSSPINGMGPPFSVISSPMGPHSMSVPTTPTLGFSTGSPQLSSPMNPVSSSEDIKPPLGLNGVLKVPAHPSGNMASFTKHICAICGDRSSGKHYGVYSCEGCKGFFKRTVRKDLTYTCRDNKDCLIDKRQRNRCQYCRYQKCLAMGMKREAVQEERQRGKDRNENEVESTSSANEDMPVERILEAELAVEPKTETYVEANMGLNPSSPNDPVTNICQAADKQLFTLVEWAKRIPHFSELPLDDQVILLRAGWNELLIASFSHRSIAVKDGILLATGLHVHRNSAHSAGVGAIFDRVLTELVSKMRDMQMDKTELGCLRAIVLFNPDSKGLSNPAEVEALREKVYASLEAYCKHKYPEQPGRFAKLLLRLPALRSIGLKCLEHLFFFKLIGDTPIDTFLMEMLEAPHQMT
Method in brief: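 Beta-lactamase reporter assay, agonist format. Engineered HEK 293T line, charcoal-stripped FBS at 2%, overnight (16 hr) exposure, fluorescence at 460 and 530 nm after 405 nm excitation.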

[12] = qHTS assay to identify small molecule agonists of the RXR signaling pathway - cell viability counter screen (AID 1159529)
Method in brief: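 Same-well viability check after the LiveBLAzer FRET read: CellTiter-Glo added, luminescence measured after 30 min at room temperature. Reporter HEK 293T cells had been treated with compounds for 16 hr following a 5 hr preincubation.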

[13] = qHTS assay to identify small molecule antagonists of the retinoid acid receptor (RAR) signaling pathway - cell viability counter screen (AID 1159551); note: % is set by controls: 0 for no effect and ±100 for the full control effect; nearly all actives have a fitted effect of over 35% in size
Method in brief: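 C3RL4 cells were seeded overnight at 37 C, then treated with compounds plus 1 uM (final) retinol for 6 h at 37 C. Viability was read as ATP by CellTiter-Glo luminescence after 30 min at room temperature.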

[14] = qHTS assay to identify small molecule antagonists of the retinoic acid receptor (RAR) signaling pathway (AID 1159552)
Method in brief: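 Readout: luciferase luminescence, 30 min post-reagent at RT. Setup: C3RL4 RARE reporter cells, compounds plus retinol 1 uM final, 6 hr incubation at 37 C and 5% CO2.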

[15] = qHTS assay to identify small molecule agonists of the retinoic acid receptor (RAR) signaling pathway (AID 1159553); note: % is set by controls: 0 for no effect and ±100 for the full control effect
Method in brief: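 C3RL4 cells carrying a RARE luciferase reporter were plated overnight at 37 C, then exposed to compounds in DMSO for 6 hr at 37 C and 5% CO2. Luminescence was read 30 min after luciferase reagent addition at room temperature.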

Cc1ccc2cc(C)ccc2c1
inactive: Potency [1] | Potency [2] | outcome [3] | outcome [4] | outcome [5] | Potency [6] | Potency [7] | Potency [8] | Potency [9] | outcome [10] | Potency [11] | Potency [12] | Potency [13] | Potency [14] | Potency [15]

O=C(Cl)OCc1ccccc1
inactive: Potency [1] | Potency [2] | outcome [3] | outcome [4] | outcome [5] | Potency [6] | Potency [7] | Potency [8] | Potency [9] | outcome [10] | Potency [11] | Potency [12] | Potency [13] | Potency [14] | Potency [15]

COc1ccc2c(C(=O)c3ccc(Cl)cc3)c(C)n(CC(=O)O)c2c1
inactive: Potency [1] | Potency [2] | outcome [3] | outcome [4] | outcome [5] | Potency [6] | Potency [7] | Potency [8] | Potency [9] | outcome [10] | Potency [11] | Potency [12] | Potency [13] | Potency [14] | Potency [15]

CC[C@H](N)c1ccccc1
inactive: Potency [1] | Potency [2] | outcome [3] | outcome [4] | outcome [5] | Potency [6] | Potency [7] | Potency [8] | Potency [9] | outcome [10] | Potency [11] | Potency [12] | Potency [13] | Potency [14] | Potency [15]

[P]#[In]
inactive: Potency [1] | Potency [2] | outcome [3] | outcome [4] | outcome [5] | Potency [6] | Potency [7] | Potency [8] | Potency [9] | outcome [10] | Potency [11] | Potency [12] | Potency [13] | Potency [14] | Potency [15]

CC(=O)OCC1=C(C(=O)O)N2C(=O)[C@@H](N)[C@H]2SC1
inactive: Potency [1] | Potency [2] | outcome [3] | outcome [4] | outcome [5] | Potency [6] | activity, negative = cytotoxicity [7] 5.7% [at 19 µM] | activity change, negative = inhibition [8] 30.2% [at 19 µM] | viability change, negative = cytotoxic [9] -1.2% [at 15.8 µM] | activation [10] 4.04% [at 15.8 µM] | activation [11] -0.797% [at 15.8 µM] | activity change, negative = cytotoxicity [12] -9.25% [at 15.8 µM] | activity change, negative = cytotoxicity [13] 0.328% [at 19 µM] | activity, negative = inhibition [14] -17.1% [at 19 µM] | Potency [15]

CCNP(=S)(OC)O/C(C)=C/C(=O)OC(C)C (stereo not given)
inactive: Potency [1] | Potency [2] | outcome [3] | outcome [4] | outcome [5] | Potency [6] | Potency [7] | Potency [8] | Potency [9] | outcome [10] | Potency [11] | Potency [12] | Potency [13] | Potency [14] | Potency [15]

CC1N=C(N)OC1c1ccccc1 (stereo not given)
inactive: Potency [1] | Potency [2] | outcome [3] | outcome [4] | outcome [5] | Potency [6] | Potency [7] | Potency [8] | Potency [9] | outcome [10] | Potency [11] | Potency [12] | Potency [13] | Potency [14] | Potency [15]

CCC1(c2ccccc2)CCC(=O)NC1=O (stereo not given)
inactive: Potency [1] | Potency [2] | outcome [3] | outcome [4] | outcome [5] | Potency [6] | Potency [7] | Potency [8] | Potency [9] | outcome [10] | Potency [11] | Potency [12] | Potency [13] | Potency [14] | Potency [15]

COc1cc(CCN)cc(OC)c1OC
inactive: Potency [1] | Potency [2] | outcome [3] | outcome [4] | outcome [5] | Potency [6] | Potency [7] | Potency [8] | Potency [9] | outcome [10] | Potency [11] | Potency [12] | Potency [13] | Potency [14] | Potency [15]

CS(=O)(=O)c1ccc(C(=O)C2C(=O)CCCC2=O)c(Cl)c1COCC(F)(F)F
inactive: Potency [1] | Potency [2] | outcome [3] | outcome [4] | outcome [5] | Potency [6] | Potency [7] | Potency [8] | Potency [9] | outcome [10] | Potency [11] | Potency [12] | Potency [13] | Potency [14] | Potency [15]

ClCCN1CCCC1
inactive: Potency [1] | Potency [2] | outcome [3] | outcome [4] | outcome [5] | Potency [6] | Potency [7] | Potency [8] | Potency [9] | outcome [10] | Potency [11] | Potency [12] | Potency [13] | Potency [14] | Potency [15]

c1ccc2c(c1)CCNC2
inactive: Potency [1] | Potency [2] | outcome [3] | outcome [4] | outcome [5] | Potency [6] | Potency [7] | Potency [8] | Potency [9] | outcome [10] | Potency [11] | Potency [12] | Potency [13] | Potency [14] | Potency [15]

OP(O)c1ccccc1
inactive: Potency [1] | Potency [2] | outcome [3] | outcome [4] | outcome [5] | Potency [6] | Potency [7] | Potency [8] | Potency [9] | outcome [10] | Potency [11] | Potency [12] | Potency [13] | Potency [14] | Potency [15]

CCOP(=O)(CN(CCO)CCO)OCC
inactive: Potency [1] | Potency [2] | outcome [3] | outcome [4] | outcome [5] | Potency [6] | Potency [7] | Potency [8] | Potency [9] | outcome [10] | Potency [11] | Potency [12] | Potency [13] | Potency [14] | Potency [15]

CCCCCCC1CCOC1=O (stereo not given)
inactive: Potency [1] | Potency [2] | outcome [3] | outcome [4] | outcome [5] | Potency [6] | Potency [7] | Potency [8] | Potency [9] | outcome [10] | Potency [11] | Potency [12] | Potency [13] | Potency [14] | Potency [15]

COc1cccc(C=O)c1
inactive: Potency [1] | Potency [2] | outcome [3] | outcome [4] | outcome [5] | Potency [6] | Potency [7] | Potency [8] | Potency [9] | outcome [10] | Potency [11] | Potency [12] | Potency [13] | Potency [14] | Potency [15]

BrCc1ccc(Br)cc1
inactive: Potency [1] | Potency [2] | outcome [3] | outcome [4] | outcome [5] | Potency [6] | Potency [7] | Potency [8] | Potency [9] | outcome [10] | Potency [11] | Potency [12] | Potency [13] | Potency [14] | Potency [15]

CC(C)C(C)(N)C#N (stereo not given)
inactive: Potency [1] | Potency [2] | outcome [3] | outcome [4] | outcome [5] | Potency [6] | Potency [7] | Potency [8] | Potency [9] | outcome [10] | Potency [11] | Potency [12] | Potency [13] | Potency [14] | Potency [15]
